# Several values for one entry are separate records, joined by “and”; a condition that tells them apart may be missing. Identical values can stand only once. Out of some 110,000 compounds screened, about 190 (0.17%) were called active. Cut-off read from the data, not from the text of the source: active = inhibition above about 50%; inactive = the rest. The sample as a whole holds a higher share of actives than the screen did. Potency and affinity values are given separately. Where a structure was tested more than once in an assay, its records may differ in their call.
# Target: Dual specificity protein phosphatase 6 (Rattus norvegicus) (UniProt Q64346)
# Assay: MKP-3 phosphatase inhibitors, primary screen, biochemical, rat enzyme, in vitro (AID 425);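 note: plate controls were vehicle for no effect and reference inhibitor for full effect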
# Details: recombinant MKP-3 phosphatase activity, fluorescence; at 20 µM; stronger effect = higher value
# Dual specificity protein phosphatase 6 (Rattus norvegicus), sequence (Q64346 whole entry, looked up): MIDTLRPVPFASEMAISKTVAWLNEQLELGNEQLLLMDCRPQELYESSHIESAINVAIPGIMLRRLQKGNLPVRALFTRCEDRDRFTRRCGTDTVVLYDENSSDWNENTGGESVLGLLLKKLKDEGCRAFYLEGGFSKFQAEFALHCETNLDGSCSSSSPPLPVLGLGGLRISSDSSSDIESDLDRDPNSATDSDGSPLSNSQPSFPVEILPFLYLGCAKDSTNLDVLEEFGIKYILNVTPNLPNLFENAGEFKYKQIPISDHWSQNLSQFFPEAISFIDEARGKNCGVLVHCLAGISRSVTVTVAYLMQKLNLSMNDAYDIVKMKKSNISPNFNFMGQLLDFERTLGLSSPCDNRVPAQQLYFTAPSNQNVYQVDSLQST
row,SMILES,inhibition
1,COc1ccc(/C=C2\SC(=O)N(CC(=O)Nc3nccs3)C2=O)cc1OC,0% (inactive)
2,COc1ccc2c(c1)C1C=CCC1C(C(=O)O)N2 (centres undefined),23.5% (inactive)
3,O=[N+]([O-])c1ccc(C=Nc2ccc(Oc3ccccc3)cc2)s1,0.3% (inactive)
4,Oc1ccc(C=Nc2ccc(O)cc2)cc1,51% (active)
5,Cc1c(C)c2ccc(OCC(=O)c3ccc(-c4ccccc4)cc3)cc2oc1=O,1.8% (inactive)
6,O=C(NN=C1CCN(Cc2ccccc2)CC1)c1sc2ccccc2c1Cl,0.3% (inactive)
7,O=C1NC(=O)/C(=C\c2cc3c(cc2[N+](=O)[O-])OCO3)S1,122% (active)
8,O=C1CC(c2ccccc2)CC2=C1C(c1cccnc1)Nc1ccc(C(=O)c3ccccc3)cc1N2 (centres undefined),8.5% (inactive)
9,COc1ccc(C2C(C(=O)OC(C)C)=C(C)N=c3s/c(=C/c4c[nH]c5ccccc45)c(=O)n32)cc1 (centres undefined),3.4% (inactive)
10,Cc1ccc(S(=O)(=O)/N=C2/C=C(Cl)C(=O)c3ccccc32)cc1,52.7% (active)
11,CCOc1ccc(N(CC(=O)NCc2ccc(Cl)cc2)S(C)(=O)=O)cc1,-2.6% (inactive)
12,O=[N+]([O-])c1cc(N=Cc2ccc(Br)s2)ccc1Cl,0.8% (inactive)
13,Cc1ccn2c(-c3csc(Nc4cccc(O)c4)n3)c(C)nc2c1,2.7% (inactive)
14,COc1cc(/C=N/NC(=O)c2cccc([N+](=O)[O-])c2)cc(I)c1O,-0.4% (inactive)
15,COc1ccc(Cl)cc1NC(=O)c1cc2nc(-c3ccccc3)cc(C)n2n1,63.8% (active)
16,O=[N+]([O-])c1ccc(C(O)CN2CCN(C/C=C/c3ccccc3)CC2)cc1 (centres undefined),3.6% (inactive)
17,Cc1ccccc1-n1c(O)c(C=C2C=CC=N2)c(=O)[nH]c1=S,45.4% (inactive)
18,Cc1ccc(C)n1Cc1ccc(C(=O)O)cc1,85.4% (active) and -2.3% (inactive)
19,O=C(O)/C=C/c1ccc(-c2ccc(Cl)c(Cl)c2)o1,-3.2% (inactive)
20,CC(Oc1ccc(Cl)cc1Cl)C(=O)N1CCN(Cc2ccccc2)CC1 (centres undefined),-0.2% (inactive)
21,Cc1ccc(C)c(S(=O)(=O)NCc2cccnc2)c1,-4.3% (inactive)
22,CN(C)S(=O)(=O)c1cc(C(=O)NCC2CCCO2)c(Cl)cc1Cl (centres undefined),-1.6% (inactive)
23,Cc1ccc2nc(NC(=O)c3ccccc3)sc2c1,1.9% (inactive)
24,CCOc1ccc(NCC(=O)N/N=C/c2cc([N+](=O)[O-])ccc2O)cc1,5.2% (inactive)

row,SMILES,inhibition
1,Cc1nc(C)n(CC(O)COc2ccc3c(c2)CCC3)n1 (centres undefined),-16.3% (inactive)
2,Cc1ccc(S(=O)(=O)Nc2cc(Sc3nc4ccccc4[nH]3)c(O)c3ccccc23)cc1,8.1% (inactive)
3,CCOc1cc(C=C2C(=O)c3ccccc3C2=O)ccc1OCc1ccc(Cl)cc1Cl,2% (inactive)
4,O=C1NC(=O)/C(=C\c2cc3c(cc2Br)OCO3)S1,1.1% (inactive)
5,COc1ccc(C(=O)NCCn2ccc3ccccc32)cc1OC,-4.9% (inactive)
6,CCOc1ccc(N2C(=O)/C(=C/c3ccc(OCc4cccc(C(=O)O)c4)cc3)C(=O)NC2=S)cc1,-1.9% (inactive)
7,CC(=O)N(C1=C(Cl)C(=O)c2ccccc2C1=O)c1ccc(Cl)cc1,13.9% (inactive)
8,Oc1ccc(C2Nc3ccc4ccccc4c3C3C=CCC32)cc1 (centres undefined),2.7% (inactive)
9,Cc1ccc2c(c1)C1C=CCC1C(C(=O)O)N2 (centres undefined),40.3% (inactive)
10,O=C1C=CC2=C3Oc4c(ccc5cc(O)ccc45)C(c4ccccc4C(=O)O)C3C=CC2=C1 (centres undefined),82.7% (active)
11,CCn1c(=O)cc(SCC(=O)Nc2ccc3c(c2)OCCO3)c2ccccc21,2.8% (inactive)
12,CC1=C(C(=O)Nc2ccccc2)C(c2cccc(I)c2)NC(=S)N1 (centres undefined),4.4% (inactive)
13,COc1cc(/C=N/Nc2nncc(=O)[nH]2)ccc1O,-0.1% (inactive)
14,Cc1cc2nc(-c3cccc(NC(=O)c4ccc(Br)o4)c3)oc2cc1C,3.2% (inactive)
15,O=C(O)c1ccc(Cl)c(-c2ccc(/C=N\Nc3ccc([N+](=O)[O-])cn3)o2)c1,8.7% (inactive)
16,O=C(NCc1cccs1)C1CCN(S(=O)(=O)N2CCCC2)CC1,3.1% (inactive)
17,Cc1ccccc1NC(=O)C(C)NC(=O)C12CC3CC(CC(C3)C1)C2 (centres undefined),1.2% (inactive)
18,COc1ccc(C(=O)NC(=S)Nc2ccc(I)cc2)cc1,1.2% (inactive)
19,O=c1c2ccc(Br)c3cccc(c32)c2nc3cccc4cccc(c43)n12,2.3% (inactive)
20,O=C1C=CC(=NS(=O)(=O)c2ccc(Cl)c([N+](=O)[O-])c2)C=C1,10.8% (inactive)
21,Cc1cccc(C=Nc2ccc(O)cc2)c1,118% (active)
22,O=[N+]([O-])c1ccc(OCCCCCN2CCCCC2)cc1,0.4% (inactive)
23,C=C(C)Cn1c(SCC(=O)NN)nnc1-c1ccc(Br)cc1,2.7% (inactive)
24,O=C(Nc1ccc(-c2nc3ccccc3[nH]2)cc1)c1ccccc1,-0.7% (inactive)

row,SMILES,inhibition
1,CN(C)c1ccc(C=Nc2ccc(N(C)C)cc2)cc1,-3.9% (inactive)
2,COc1cc(C(=O)N2CCN(C3C4CC5CC(C4)CC3C5)CC2)cc(OC)c1OC (centres undefined),3.7% (inactive)
3,CCCCOC(=O)c1c(NC(=O)C2C3CCC(C3)C2C(=O)O)sc2c1CCCC2 (centres undefined),0% (inactive)
4,CCOC(=O)c1ccc2c(c1)C1C=CCC1C(c1ccc(Cl)cc1Cl)N2 (centres undefined),3.3% (inactive)
5,Cc1nonc1NC1(O)C(=O)c2ccccc2C1=O,106% (active)
6,O=C(O)c1cccc(N2C(=O)c3ccc(Br)cc3C2=O)c1,0.9% (inactive)
7,O=C(Nc1ccc2nn(-c3ccccc3)nc2c1)c1cc(I)ccc1Cl,3.4% (inactive)
8,O=C1N/C(=N\N=C\c2cccc([N+](=O)[O-])c2)SC1Cc1cccc(Cl)c1Cl (centres undefined),-3% (inactive)
9,CC(C)(C)c1cnnn1-c1ccc(NC(=O)c2ccc3c(c2)OCO3)cc1,-6.9% (inactive)
10,O=C1NN(c2ccccc2)C(=O)/C1=C/c1ccc(Br)o1,75.8% (active)
11,CC(=O)C(C(C)=O)C1=CC(=O)C(=O)c2ccccc21,91.6% (active)
12,O=C(O)CC(NC(=O)C(c1ccccc1)c1ccccc1)c1ccco1 (centres undefined),-9.2% (inactive)
13,C=CCOc1ccc(/C=C2\C(=O)NC(C)=C2C(=O)OC)cc1OC,3% (inactive)
14,O=C1NC(=O)N(c2ccccc2F)C(=O)/C1=C/c1ccc(OCc2cccc(C(=O)O)c2)cc1,0.8% (inactive)
15,O=C1NC(=S)N/C1=C/c1ccc(-c2cc([N+](=O)[O-])ccc2Cl)o1,36.3% (inactive)
16,CCN(CC)CCCNC(=O)c1cc2nc(-c3ccc([N+](=O)[O-])cc3)cc(C(F)(F)F)n2n1,1.9% (inactive)
17,CCOC(=O)c1ccc(NC(=O)COc2ccc(Cl)cc2C)cc1,2.5% (inactive)
18,CCCCNCCCOc1ccccc1CC,-0.3% (inactive)
19,CCOC(=O)C1=C(C)N=c2s/c(=C\c3ccc(OCC(=O)O)cc3)c(=O)n2C1c1ccccc1 (centres undefined),2.5% (inactive)
20,Cc1c(Cl)ccc2c1NC(C(=O)O)C1CC=CC21 (centres undefined),107% (active)
21,COc1ccc(NC(=O)Cn2nnc(C(N)=O)c2N)c(OC)c1,-7.2% (inactive)
22,O=c1oc2cc(O)c([N+](=O)[O-])cc2cc1-c1csc(-c2ccc(Cl)cc2)n1,6.8% (inactive)
23,COc1ccc(NC(=O)CN(c2ccc(C)cc2)S(=O)(=O)c2ccc(SC)cc2)cc1OC,0.5% (inactive)
24,C=CCN1C(=O)/C(=C\c2ccc(I)o2)C(=O)NC1=S,4.5% (inactive)

row,SMILES,inhibition
1,CCc1nn(CC(=O)NCCCN(CC)Cc2ccccc2)c(=O)c2cc3sccc3n12,2% (inactive)
2,c1ccc(-c2nnc(-c3ccccn3)nc2-c2ccccc2)cc1,-0.7% (inactive)
3,COc1cc2c(C#N)c(N3CCCCC3)nc(N)c2c(N)n1,8% (inactive)
4,COc1ccccc1-c1nc(C#N)c(N2CCC(Cc3ccccc3)CC2)o1,3.6% (inactive)
5,CCN(CC)c1ccc(N=Cc2cccc(O)c2O)cc1,16.1% (inactive)
6,CCn1cc(C(=O)NC2CCC(C)CC2)c(=O)c2cc(S(=O)(=O)N3CCCCC3)ccc21 (centres undefined),56.1% (active)
7,Cc1cccc(C=Nc2ccc(-c3nc4ccc(C)cc4s3)cc2)c1,-2.3% (inactive)
8,Cc1c(NC(=O)COc2ccccc2[N+](=O)[O-])cccc1-c1nc2ncccc2o1,59.4% (active)
9,O=[N+]([O-])c1ccc(C2Nc3c(cccc3[N+](=O)[O-])C3C=CCC32)cc1 (centres undefined),5.4% (inactive)
10,CCc1c(C)nc2c(OC)cccc2c1Cl,2.1% (inactive)
11,NC(=O)c1cc(-c2ccccc2)sc1N,3.8% (inactive)
12,O=c1c2c3c(sc2n2c(=S)[nH]nc2n1-c1ccccc1)CCCCC3,1.2% (inactive)
13,COc1ccc(C2NC(=O)NC(C)=C2C(=O)Nc2ccccc2C)cc1OC (centres undefined),-0.4% (inactive)
14,Brc1ccc(/C=N/n2c(-c3ccccc3)nnc2-c2ccccc2)cc1,-2.7% (inactive)
15,COc1ccccc1/C=C1/C(=O)NC(=O)N(c2ccccc2OC)C1=O,-1.2% (inactive)
16,COc1cccc2c(Cl)c(CC=C(Cl)Cl)c(C)nc12,74.2% (active)
17,O=c1/c(=C/c2ccc(-c3ccc([N+](=O)[O-])cc3Cl)o2)sc2nc3cc(Br)cnc3n12,1% (inactive)
18,O=C(NCC1CCCO1)c1cc2nc(-c3ccc(F)cc3)cc(C(F)(F)F)n2n1 (centres undefined),2.8% (inactive)
19,CN(C)CCCNC(=O)c1ccc(CN(c2ccccc2)S(C)(=O)=O)cc1,-6.3% (inactive)
20,Cc1ccccc1C(=O)Nc1cccc(C(=O)Nc2ccccc2Cl)c1,0.2% (inactive)
21,Cc1ccc(C)n1-c1ccc(OCC(=O)O)cc1,25.7% (inactive)
22,CCN(CC)c1ccc(/C=C2/SC(=O)N(CNc3ccc(OC)c(Cl)c3)C2=O)cc1,2.6% (inactive)

# Reference: PubChem BioAssay AID425 (Sanford-Burnham Center for Chemical Genomics, 2006)
